Our source for the inhibition values is PubChem BioAssay AID1259399 (Fisher Drug Discovery Resource Center, 2018).

About 240 (0.15%) of roughly 160,000 compounds were called active. Cut-off read from the data, not from the text of the source: active = inhibition above about 40%; inactive = the rest. The sample as a whole holds a higher share of actives than the screen did.

The target in this test is Cyclic GMP-AMP synthase (Mus musculus) (UniProt Q8C6L5). Put plainly: inhibition of Mus musculus cGAS, primary biochemical chemiluminescence screen (AID 1259399).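 Note: 0% = negative control wells and 100% = reference inhibitor with no enzyme activity.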 To be noted: recombinant cGAS, Kinase-Glo ATP depletion luminescence; at 12.5 µM; stronger effect = higher value. (In Kinase-Glo more light means more ATP remaining.)
Sequence of Cyclic GMP-AMP synthase (Mus musculus) (Q8C6L5 whole entry, looked up): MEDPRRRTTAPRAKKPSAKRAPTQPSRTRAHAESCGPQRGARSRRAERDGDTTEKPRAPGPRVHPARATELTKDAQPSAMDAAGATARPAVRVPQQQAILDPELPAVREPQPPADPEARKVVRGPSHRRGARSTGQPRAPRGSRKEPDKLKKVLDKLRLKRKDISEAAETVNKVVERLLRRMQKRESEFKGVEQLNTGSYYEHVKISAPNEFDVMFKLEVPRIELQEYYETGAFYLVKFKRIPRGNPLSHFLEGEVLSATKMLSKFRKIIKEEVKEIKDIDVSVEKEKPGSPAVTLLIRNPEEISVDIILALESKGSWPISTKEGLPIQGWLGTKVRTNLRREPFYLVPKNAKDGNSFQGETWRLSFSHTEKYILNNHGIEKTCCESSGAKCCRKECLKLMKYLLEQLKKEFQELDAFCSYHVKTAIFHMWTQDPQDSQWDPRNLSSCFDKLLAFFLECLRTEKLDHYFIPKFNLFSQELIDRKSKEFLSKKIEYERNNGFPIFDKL
Usually inhibition stands for the drop in the measured response relative to a control, in per cent. With `N#CC1C(=N)Oc2c(c(=O)oc3ccccc23)C12C(=O)Nc1ccc(Br)cc12` (stereo not drawn), the inhibition is -4.42% (inactive). On to `CC1CCCC(NC(=O)c2cc(S(=O)(=O)N3CCCC3)c[nH]2)C1C` (stereo not drawn), for which the inhibition is -4.23% (inactive). As for `Cc1cc(=O)[nH]c(SCC(N)=O)c1C#N`, the inhibition was 71.9% (active). The value for `Cc1ccc(C)c(Cn2ccnc2CN(CC(C)C)C(=O)c2cccc(F)c2)c1` was -11.5% (inactive); that for `COc1ccc(CCOc2nc(-c3ccc(OC)cc3)n(-c3ccc(NC(=O)Nc4ccccc4C)cc3)n2)cc1` was -6.37% (inactive); that for `O=c1n(Cc2noc(-c3ccoc3)n2)nnn1-c1cccs1` was -17.5% (inactive). Then `N#CC1C(=N)SC(=N)C(C#N)C1c1cccc(O)c1` (stereo not drawn), with 57.5% (active); and `O=C(CCC1CCN(C23CC4CC(CC(C4)C2)C3)CC1)Nc1ccccc1Cl`, with -11% (inactive); and `O=C(NNc1nc2c(Cl)cccc2s1)c1cc(=O)c2ccccc2o1`, with 4.02% (inactive). Then `CCOC(=O)C1=C(O)/C(=C\c2cc(O)cc(O)c2)SC1=Nc1cccc(C(F)(F)F)c1`, with -2.35% (inactive). For the compound `O=C(Cc1ccc2c(c1)CCC2)Nc1nn2cnnc2s1`, the inhibition is -17.7% (inactive). As to `NC(=O)c1cncc(-n2ccnc2-c2ccccc2)c1`, the inhibition was -8.08% (inactive). As to `O=C(Nc1cccc(-c2cccc(-c3ccc(F)cc3)n2)c1)c1c(F)c(F)c(F)c(F)c1F`, the inhibition was -6.45% (inactive).

With `CC1C(=O)N(c2ccc3c(c2)OCO3)CCN1C(=O)c1ccccc1Cl` (stereo not drawn), the inhibition was 0.748% (inactive). In the case of `COc1ccc(C(NC(=O)C2CCN(CCCc3ccccc3)CC2)c2cccs2)cc1` (stereo not drawn), the inhibition is -2.89% (inactive). Then `CCn1nc(C(=O)N2CCN(c3ccccc3)CC2)c2c1CCN(C(=O)c1csc(SC)n1)C2`, with -7.21% (inactive); and `Cc1c[nH]c(=O)n1-c1ccc(C(=O)Nc2cc(Cl)c(N)c(Cl)c2)cc1`, with -14.6% (inactive); and `CC[N+](C)(CC)CCC[n+]1c(-c2ccccc2)c2cc(N)ccc2c2ccc(N)cc21`, with 78.9% (active). Consider `CCOCCCN(CC(=O)N(Cc1ccccc1)Cc1sccc1C)C(=O)c1cccc(Br)c1`, for which the inhibition was 1.83% (inactive). Then `CC(C)(C)n1nc2c(c1NC(=O)c1ccc3c(c1)OCO3)CSC2`, with -7.2% (inactive).

As to `COC(=O)c1ccccc1NC(=O)N1CCc2ccccc2C1c1ccc(F)cc1` (stereo not drawn), the inhibition was -8.08% (inactive). As for `CN(C)CCNC(=O)c1nn(-c2cccc(C(F)(F)F)c2)c(=O)n(Cc2ccccc2F)c1=O`, the inhibition was 1.41% (inactive). Then `CCOC(=O)c1cc(-c2ccc(N3CCN(C(=O)COCc4ccccc4)CC3)cc2)n(-c2ccccc2Cl)n1`, with -7.07% (inactive).
